Bioassay records as filed in PubChem BioAssay.
HCV inhibitor: blocks hepatitis C virus; Potency, µM (top dose mostly 41.8 µM), without a hit: at the top dose activity change, negative = inhibition, usual class: inhibitors; Huh7.5.1 HCVcc-Cre infection, luciferase reporter, 44 h; 340,000 tested, 3.4% active; active = well fitted inhibition curve with a large enough effect; inconclusive = small, poorly fitted or top-dose-only effect, or another doubt; inactive = no such curve, though single readings can be large or run the other way; also: potency is read from the fitted curve at half-maximal effect
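HCVcc-Cre virus at an moi near 0.5 was added right after compound to cells cultured 4 h from seeding (1,000 cells/well). Luciferase activity was determined 44 h later, 15 min after substrate addition at RT.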
HCMV antiviral: inhibitors of human cytomegalovirus; HFF cells, HCMV-luciferase reporter, 72 h; active compounds read low; activity change, negative = inhibition, % at 57.5 µM; 410,000 tested, 4.5% active; in the data active = activity change below about -60%; inconclusive = no clear call, values can overlap the other calls; inactive = above about -39%
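Luciferase read-out from HCMV-luciferase-infected HFFs (MOI 1 PFU/cell) 72 h post infection at 37C; compounds added after 16 h cell attachment; activity normalized between buffer-only basal and Salinomycin (10uM) inhibitor controls.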
Lassa entry inh: inhibitors of Lassa virus binding or cell entry; Lassa virus pseudotype entry inhibition, cell reporter; Potency, µM (doses to about 37.9 µM), inactives show at the highest dose activity change, negative = inhibition, hits mostly inhibitors; 300,000 tested, 1.2% active; AID 540256; calls by dose curve; tested in HEK293 cells; also: potency is read from the fitted curve at half-maximal effect; nearly all actives have a fitted effect of over 50% in size
MARV entry inh: Marburg virus entry inhibition; Marburg virus pseudotyped entry inhibition, cell reporter; 300,000 tested, 1.8% active; Potency, µM (highest dose often 37.8 µM), inactives show at the top dose activity change, negative = inhibition, actives largely listed as inhibitors; AID 540276; calls by dose curve; tested in HEK293 cells; also: potency is read from the fitted curve at half-maximal effect
FMDV antiviral: blocks foot and mouth disease virus | FMDV antiviral cell-based qHTS | Potency, µM (highest dose often 57.9 µM), inactives show at the highest dose activity change, negative = inhibition, usual class: inhibitors | 410,000 tested, 1.2% active | AID 1159524; calls by dose curve; tested in HEK293T cells; also: read-out not given here; potency is read from the fitted curve at half-maximal effect; nearly all actives have a fitted effect of over 45% in size
* = called active by the depositor; ? = inconclusive; / = no result shown; ! = repeats disagree; [ ] = dose if it differs, or a comment. A selection: hits, their analogues and other compounds. The true share with any hit is near 7.9%. % is scaled to controls: 0 for no effect and ±100 for the full control effect.

SMILES | HCV inhibitor | HCMV antiviral | Lassa entry inh | MARV entry inh | FMDV antiviral
CCCCN(C)C(=O)c1sc(=O)n(Cc2c(C)cccc2C)c1C | / | -61* | / | / | -8%
COc1ccc(NC(=O)N2CCN(c3nc(-c4cccc(OC)c4)cs3)CC2)cc1 | 6.3µM* | -91* | ? | 23µM* | 20µM*
N#CCc1ccc(NC(=O)/C=C/c2ccc([N+](=O)[O-])o2)cc1 | ? | / | 7.9µM* | ? | ?
O=C(CSC1=NNC(c2ccccn2)S1)Nc1cccc(Cl)c1 (stereo not drawn) | 2% | -78* | -26% | ? | 13%
c1ccc(Nc2ncnc3sc4c(c23)CCC4)cc1 | ? | -11 | 22% | -4% | /
Cc1cc(N2CCOCC2)nc(NCc2ccccc2)n1 | 13µM* | -38 | -26% | ? | /
CCn1c(N)[n+](CC(=O)Nc2ccc(SC(F)F)cc2)c2ccccc21 | ? | ? | ? | 4.5µM* | -7%
NC(=O)CN1CCN(CCN2C(=O)c3cccc4cccc(c34)C2=O)CC1 | 17% | ? | / | / | -4%
c1ccc2c(c1)Nc1ccncc1S2 | ? | -71* | 6% | 20% | -15%
CC(=O)Nc1cc2c3c(c1)CCC(=O)N3CCC2 | 3% | -15 | / | / | -2%
COc1ccc(Cl)cc1NC(=O)Cn1c(=O)n(CCCC(=O)NCCc2ccc(OC)c(OC)c2)c(=O)c2ccccc21 | / | -80* | ? | ? | -26%
COc1ccc(Cl)cc1NC(=O)CSc1nccn1-c1ccc(Cl)cc1 | / | -82* | -27%[46.1 µM] | / | ?
O=C(NCCc1ccc(Cl)cc1)c1ccc2c(c1)N(Cc1c(F)cccc1Cl)C(=O)CS2 | / | ? | -2%[46.1 µM] | -12%[46.1 µM] | ?
CC1=Nc2cc(C(=O)NC3CCCC3)ccc2Sc2ccc(Br)cc21 | / | -76* | -21%[46.1 µM] | ? | -24%
CCCOc1ncnc2c1[nH]c1ccccc12 | ? | -85* | -17% | -12% | ?
CCOc1ccc(NC(=O)Nc2cc(C(=O)O)ccc2N2CC3CC(C2)c2cccc(=O)n2C3)cc1 (stereo not drawn) | -5% | -35 | / | / | -3%
Cc1c(P(=S)(c2ccccc2)c2ccccc2)[n+]2ccccc2n1C/C=C/c1ccccc1 | / | -99* | / | / | ?
Cc1ccnc(NC(=O)CCc2c[nH]c3ccccc23)c1 | ? | 30 | -28%[46.1 µM] | -2%[46.1 µM] | 8%
COc1ccc(Br)cc1CN1CCCC(C(=O)N2CCCCC2)C1 (stereo not drawn) | -16% | -29 | ? | ? | -20%
Cc1ccc2ncc(C(=O)NC(C)c3ccccc3)c(=O)n2c1 (stereo not drawn) | / | 1 | / | 2%[46.1 µM] | 3%
Cc1cccc(NC(=O)CCNS(=O)(=O)c2cc(Br)cnc2N)c1C | 24% | -39 | -2%[46.1 µM] | 4%[46.1 µM] | 16%
Cc1cc(N2CCCCC2)nc(NCc2ccccc2)n1 | ? | -64* | ? | 3.2µM* | 32µM*
O=C1c2ccccc2-c2nc3ccccc3nc21 | 14% | 122 | 26% | -4% | 23%
Cc1cc(C)n2c(=O)[nH]nc2c1 | -5% | 18 | 10%[46.1 µM] | 4%[46.1 µM] | 6%
COc1ccc2nc(N3C(=O)CNC3=S)sc2c1 | 16% | -69* | -17% | ? | 25%
SMILES | HCV inhibitor | HCMV antiviral | Lassa entry inh | MARV entry inh | FMDV antiviral
Cc1cccnc1NC(=O)CCNC(=O)c1ccc(Br)cc1 | 4% | 25 | / | / | -20%
COc1ccc(N(CC(=O)N/N=C/c2ccccc2OC)S(=O)(=O)c2ccccc2)cc1 | 16% | -12 | 1% | -20%[46.1 µM] | -2%
Cc1cnc(SCc2ccccn2)nc1C1CCCN(Cc2ccsc2)C1 (stereo not drawn) | / | / | / | / | -17%
O=C(/C=C/c1ccc(O)cc1)c1ccccc1 | 7% | 0 | -20%[46.1 µM] | ? | -2%
COc1ccc(C(C#N)CC(=O)c2ccc(OC)c(OCc3ccccc3)c2)cc1OC (stereo not drawn) | / | -70* | / | / | ?
CCOC(=O)N1CCc2c(sc(NCc3ccc(N(CC)CC)cc3)c2C(=O)Nc2cc(OC)ccc2OC)C1 | / | -4 | 3%[46.1 µM] | / | 3%
Cn1c(COc2ccccc2)nnc1SCc1nc2ccccc2[nH]1 | 6% | 10 | 27% | 18% | -4%
